# Results taken from the supplement of paper PMC8387472.
# Key:
# Assay in all cases: fraction of 1-bp insertions among edited reads; higher = more 1-bp insertion outcomes
# Settings in all cases: mESC; 2uM; 72 h treatment, harvest day 5
# [1] = compound: CCn1c(=O)c(-c2ccc(Cl)cc2Cl)cc2cnc(Nc3ccc(N4CCNCC4)c(F)c3)nc21
# [2] = compound: CNc1ccc([N+](=O)[O-])c(Nc2ccc3[nH]ncc3c2)n1
# Rifapentine = compound: CO[C@H]1/C=C/O[C@@]2(C)Oc3c(C)c(O)c4c(O)c(c(/C=N/N5CCN(C6CCCC6)CC5)c(O)c4c3C2=O)NC(=O)/C(C)=C\C=C\[C@H](C)[C@H](O)[C@@H](C)[C@@H](O)[C@@H](C)[C@H](OC(C)=O)[C@@H]1C [Rifapentine]
# [3] = compound: COc1ccccc1-c1cc(Nc2cccc(CS(N)(=O)=O)c2)ncn1
# [4] = compound: C[C@@H]1CN(CC(=O)Nc2ccc3c(c2)Cc2cccc(-c4cc(=O)cc(N5CCOCC5)o4)c2S3)C[C@H](C)O1
# [5] = compound: Cc1cc(C)nc(SCC(=O)Nc2ncc(Cc3cccc4ccccc34)s2)n1
# [6] = compound: Cc1ccc(C(=O)NCCCCCC(=O)Nc2ccccc2N)cc1
# [7] = compound: Cc1cccc(CC(=O)N2CCc3c2ccc(-c2cn(C)c4ncnc(N)c24)c3F)n1
# [8] = compound: NC(=O)c1ccc2nc(-c3ccc(Oc4ccc(Cl)cc4)cc3)[nH]c2c1 [Chk 2 inhibitor II (BML-277)]
# Tucidinostat (Chidamide) = compound: Nc1cc(F)ccc1NC(=O)c1ccc(CNC(=O)/C=C/c2cccnc2)cc1 [Tucidinostat (Chidamide)]
# Pemetrexed = compound: Nc1nc2[nH]cc(CCc3ccc(C(=O)N[C@@H](CCC(=O)O)C(=O)O)cc3)c2c(=O)[nH]1 [Pemetrexed]
# [9] = compound: Nc1ncnc2c1c(-c1cnc3[nH]ccc3c1)nn2C1CCCC1
# [10] = compound: O=C(c1cccc(Cl)c1F)N1CCN(Cc2cccc(Nc3nccs3)n2)CC1
# Kenpaullone = compound: O=C1Cc2c([nH]c3ccc(Br)cc23)-c2ccccc2N1 [Kenpaullone]
# Genistein = compound: O=c1c(-c2ccc(O)cc2)coc2cc(O)cc(O)c12 [Genistein]
# [11] = compound: O=c1cc(N2CCOCC2)oc2c(-c3ccc4c(c3)OCCO4)csc12
# Mercaptopurine (6-MP) = compound: S=c1[nH]cnc2nc[nH]c12 [Mercaptopurine (6-MP)]
# [12] = compound: S=c1nc[nH]c2nc[nH]c12 [6-Mercaptopurine (6-MP) Monohydrate]
Target,fraction of 1-bp insertions among edited reads [1],fraction of 1-bp insertions among edited reads [2],fraction of 1-bp insertions among edited reads (Rifapentine),fraction of 1-bp insertions among edited reads [3],fraction of 1-bp insertions among edited reads [4],fraction of 1-bp insertions among edited reads [5],fraction of 1-bp insertions among edited reads [6],fraction of 1-bp insertions among edited reads [7],fraction of 1-bp insertions among edited reads [8],fraction of 1-bp insertions among edited reads (Tucidinostat (Chidamide)),fraction of 1-bp insertions among edited reads (Pemetrexed),fraction of 1-bp insertions among edited reads [9],fraction of 1-bp insertions among edited reads [10],fraction of 1-bp insertions among edited reads (Kenpaullone),fraction of 1-bp insertions among edited reads (Genistein),fraction of 1-bp insertions among edited reads [11],fraction of 1-bp insertions among edited reads (Mercaptopurine (6-MP)),fraction of 1-bp insertions among edited reads [12]
"4.0 (DMSO control at this site: 1-bp insertion 0.146, MH deletion 0.523, edited 0.125) ACGCCTTAGTGCACGAGTGACGGGATAATGTGGTCTCAGGTAATTGATAGGCTTCCAACTT",0.102,0.165,0.101,0.15,0.416,0.132,0.145,0.167,0.102,0.171,0.121,0.237,0.18,0.171,0.126,0.137,0.161,0.153
"38.0 (DMSO control at this site: 1-bp insertion 0.063, MH deletion 0.487, edited 0.17) GGGCTGGGTGCTAAAATGAGGAGCTCCAAGAAGACTGAGGTGAACCTGGAGGCCCCTGAGC",0.0578,0.0482,0.0681,0.0731,0.178,0.0549,0.0526,0.0567,0.0523,0.0633,0.0448,0.104,0.0891,0.102,0.0646,0.0742,0.0697,0.0502
"28.0 (DMSO control at this site: 1-bp insertion 0.035, MH deletion 0.77, edited 0.142) TGGTTCTTCCTTTGTAGAGAGTGTTCATCTGGGAATCTGGGACTTGGATGAGACAATCATT",0.029,0.0402,0.0344,0.0432,0.078,0.0369,0.0388,0.0456,0.0349,0.0493,0.0369,0.0494,0.0462,0.0461,0.032,0.0316,0.0428,0.0506
"2.0 (DMSO control at this site: 1-bp insertion 0.364, MH deletion 0.356, edited 0.125) GGTGCCCCCGAGACCTACGCGAACCGAAATCGATGTCCGGTGCGCAAGCAGGGCTGGCGTC",0.368,0.43,0.334,0.457,0.745,0.397,0.451,0.471,0.378,0.433,0.327,0.539,0.498,0.478,0.309,0.331,0.452,0.434
"33.0 (DMSO control at this site: 1-bp insertion 0.008, MH deletion 0.771, edited 0.112) CATTAAGAGCAGCTGCCGGCCCCCAAGTGGACAGAGCTGGCCCTGCTGATTCAACAGTGCA",0.0229,0.0311,0.0305,0.0177,0.036,0.0245,0.0214,0.0211,0.0295,0.0189,0.0161,0.0263,0.0349,0.0243,0.0314,0.0159,0.0358,0.0255
"40.0 (DMSO control at this site: 1-bp insertion 0.072, MH deletion 0.192, edited 0.189) GCGAATCAACTGTTCAACAACAGCAGCAGCCACCTGGAGGACTACAGTGGCCTGTCCGTGT",0.0675,0.0835,0.0737,0.076,0.124,0.0746,0.0721,0.0741,0.0639,0.0778,0.0582,0.107,0.0793,0.0742,0.0673,0.0807,0.0821,0.084
"44.0 (DMSO control at this site: 1-bp insertion 0.181, MH deletion 0.512, edited 0.123) ACACATACCTTCTTCGAGGCAGCCAGCATGATGAGACAGGTCTCCCACAAACACATCGTGT",0.198,0.251,0.174,0.233,0.418,0.192,0.2,0.282,0.166,0.238,0.127,0.293,0.235,0.235,0.173,0.169,0.24,0.188
"39.0 (DMSO control at this site: 1-bp insertion 0.328, MH deletion 0.371, edited 0.204) CTGCACAGTCACTTAGGATAGGAGAAGATGATGTATAGGGTTTAGTGGGAGATGTTGCAAG",0.383,0.466,0.39,0.442,0.804,0.396,0.384,0.463,0.404,0.487,0.395,–,0.45,0.572,0.372,0.355,0.407,0.417
21.0 CGATTGAGAGTCAAACGGGCCAGAAAACTCCGGGAACGGGCCAGAAAACTCCGGGGCATGG,–,0.026,0.0143,0.0287,0.0355,0.0108,0.0393,–,0.0251,0.0194,0.0119,0.0122,–,0.0245,0.0192,0.0417,0.0152,0.0297
8.0 GCATGCGTGTTTTGGGACAATGTAGTATACATTTGGGAGGCTCTCAGCTTTTCCCAATAAA,–,–,–,–,–,0.418,–,–,–,0.257,0.255,0.646,–,0.441,–,–,–,0.442
"17.0 (DMSO control at this site: 1-bp insertion 0.112, MH deletion 0.348, edited 0.058) CCATAGCGCGATAAATATGACGGCTCATCCTGTATGACGGCTCATCCTGTATCAACTGTCC",0.166,0.165,0.136,0.158,0.354,0.14,0.15,0.124,0.14,0.168,0.0727,0.193,0.111,0.166,0.119,0.172,0.17,0.144
"1.0 (DMSO control at this site: 1-bp insertion 0.521, MH deletion 0.323, edited 0.141) GTGTCACAGTGCACGAGTGACGGGATAATGTGCTGACAGGTAATTGATAGGCTTCCAACTT",0.545,0.665,0.573,0.628,0.8,0.594,0.577,0.588,0.594,0.605,0.486,0.73,0.653,0.673,0.54,0.552,0.591,0.6
"26.0 (DMSO control at this site: 1-bp insertion 0.518, MH deletion 0.262, edited 0.026) AGGGCGCGCCCCACGCACTCTGCGGCAAGTCCCTCTGCGGCAAGTCCTCGGCCCGGAAGAC",0.484,0.558,0.515,0.49,0.691,0.495,0.494,0.525,0.452,0.5,0.284,0.567,0.537,0.496,0.46,0.363,0.491,0.494
"16.0 (DMSO control at this site: 1-bp insertion 0.172, MH deletion 0.29, edited 0.05) CGGACTGCACACATGGGTAGGATCGTGCACGCGAGGTAGGATCGTGCACGCGAAGTTATTC",0.169,0.225,0.14,0.213,0.32,0.169,0.149,0.208,0.191,0.172,0.149,0.218,0.178,0.198,0.144,0.19,0.165,0.166
"5.0 (DMSO control at this site: 1-bp insertion 0.214, MH deletion 0.567, edited 0.105) CGCTGACCCGAGACCTACGCGAACCGAAATCGGCGACCGGTGCGCAAGCAGGGCTGGCGTC",0.179,0.261,0.208,0.267,0.477,0.232,0.217,0.252,0.208,0.257,0.184,0.293,0.277,0.277,0.203,0.187,0.27,0.272
"30.0 (DMSO control at this site: 1-bp insertion 0.074, MH deletion 0.67, edited 0.142) GAGCTGGCATGAGTATTTGTGCCACATGGCTCCCACATGGCTCCACATGCAAGTTTGAAAC",0.0975,0.0866,0.0945,0.115,0.178,0.0785,0.0713,0.111,0.0722,0.1,0.0714,0.113,0.0986,0.0891,0.0719,0.0702,0.0954,0.0905
"19.0 (DMSO control at this site: 1-bp insertion 0.121, MH deletion 0.101, edited 0.057) TCTGCAGGGGTCGGAACCCGGGGGCTAGGGCTATCCCGGGGGCTAGGGCTATTAGCGAACC",0.131,0.0931,0.103,0.0834,0.27,0.0666,0.123,0.087,0.0625,0.116,0.0345,0.138,0.109,0.0939,0.0748,0.0634,0.0615,0.104
"25.0 (DMSO control at this site: 1-bp insertion 0.017, MH deletion 0.774, edited 0.143) GGGCCTGAATGGTGTGGACATCTACTCGCTGGTGAGCTGGTGACTGAAAACATTCAGTGGC",0.0225,0.0261,0.0237,0.0265,0.0481,0.0281,0.0223,0.0292,0.0214,0.0363,0.0305,0.0264,0.0219,0.0271,0.0281,0.0315,0.0245,0.0323
"31.0 (DMSO control at this site: 1-bp insertion 0.315, MH deletion 0.329, edited 0.026) ACCTCCACAGGCTGGGTGGCCCGGAGGCTGGGCGGCCCGGAGGCTGGGCTGGGCGAGTATC",0.115,0.185,0.232,0.192,–,0.196,0.214,–,–,0.0994,0.0954,–,0.127,0.173,0.102,0.138,0.178,0.208
